The results in this text go back to PubChem BioAssay (Tox21).

Structures are written as SMILES. Where “and” joins values, the source holds several entries; their conditions need not be identical. Equal values may be shown once. Inconclusive results are not listed. Where a call stands in place of a potency, no number is given. A number with no mark means an inactive call. Calls of active or inactive are those of the source. The call rests on the fitted dose curve; in most records, active means well fitted inhibition curve with a large enough effect in the repeat runs; inconclusive means weak or mixed curves, or effect the other way; inactive means no such curve, though single readings can be large or run the other way.
Potency means the concentration at half of the fitted maximal effect.

The nature of this assay: qHTS assay to identify small molecule antagonists of the retinoic acid receptor (RAR) signaling pathway (AID 1159552; further: nearly all actives have a fitted effect of over 50% in size). The conditions noted are these: C3RL4 RARE luciferase reporter, retinol-stimulated, 6 h; series mostly up to 92.4 µM. An excerpt:
National Center for Advancing Translational Sciences [NCATS]
NIH Chemical Genomics Center [NCGC]
U.S. Environmental Protection Agency [EPA]
National Institutes of Environmental Health Sciences [NIEHS]
National Toxicology Program [NTP]
U.S. Food and Drug Administration [FDA]
All-trans Retinoic acid (atRA) is the potent natural metabolite of retinol and plays an important role in normal embryonic development and maintenance of cellular phenotype in adult animals. atRA is the activating ligand for the retinoic acid receptors (RARs) which form heterodimers with retinoid X receptors (RXRs) on the retinoic acid response element (RARE). Through activation of the RAR/RXRs nuclear receptors, atRA regulates the transcription of a large number of protein-coding genes and regulatory RNAs. Intracellular levels of atRA are controlled by the retinol signaling pathway (RSP) that regulates the biosynthesis and catabolism of atRA to maintain physiological levels. Chemicals that interfere with the RSP can cause abnormal intracellular levels of atRA and therefore are potential developmental toxicants. To assess compounds for the potential adverse effect on embryonic development through interfering with retinol signaling, a cell-based RARE luciferase reporter gene assay was used. C3RL4 cell line (OARSA/CFSAN/FDA, Laurel, MD) was used to screen Tox21 10K compound library for identifying inhibitors of the RSP.
Tox21 Assay Protocol Summary:
C3RL4 cells were seeded at 1,000/well in 4 uL of assay medium into white solid 1,536-well tissue culture plates (Greiner Bio-One North America Inc. Monroe, NC) using a Multidrop Combi (Thermo Scientific, Waltham, MA) dispenser. After incubation at 37 C and 5% CO2 for an overnight, 23 nL of compounds dissolved in DMSO, positive control or DMSO only were transferred by a Pintool station (Kalypsys, San Diego, CA). One ul of 1 uM (final concentration) of Retinol was added right after the compound addition by using a Flying Reagent Dispenser (FRD) (Aurora Discovery, San Diego, CA). After 6 hr incubation at 37 C and 5% CO2, 5 uL of Amplite Luciferase reagent (AAT Bioquest Inc. Sunnyvale, CA) was added to each assay plate using an FRD. Luminescence was quantified on a ViewLux plate reader (PerkinElmer, Waltham, MA) after 30 min incubation at room temperature.
In general terms: Quantitative high-throughput screening tests each substance at several concentrations.
`CCC(CC)C(C)CCOC(C)=O` (stereo not given): the Potency result is “inactive”.
Take `OCC(F)(F)F`: the Potency result was “inactive”.
As for `CCN1C(=O)c2ccccc2C1Nc1ccc(OCCN2CCCCC2)cc1` (stereo not given), the Potency result was “inactive”.
As for `CCCCCC(C)OC(=O)COc1ccc(Cl)c2cccnc12` (stereo not given), the Potency result is “inactive”.
`CC(C)(C)NSc1nc2ccccc2s1`: the Potency entry is “inactive”.
Turning to `Cc1cccc2cccnc12`, the Potency entry is “inactive”.
Take `Cc1c(C)c2c(c(C)c1OC(=O)c1cccnc1)CC[C@@](C)(CCC[C@H](C)CCC[C@H](C)CCCC(C)C)O2`: the Potency entry is “inactive”.
The same measure, in the same setting: the value for `CNc1ccc([N+](=O)[O-])cc1` was “inactive”; that for `CC(C)=CCNc1ncnc2c1ncn2[C@@H]1O[C@H](CO)[C@@H](O)[C@H]1O` was 23.7 µM (active).
`Clc1nnc(Cl)c2ccccc12`: the Potency result is “inactive”.
As for `Cc1ccc(C(=O)O)cc1`, the Potency entry was “inactive”.
For `O=C(/C=C/c1ccc(O)c(O)c1)O[C@@H](C(=O)O)[C@@H](OC(=O)/C=C/c1ccc(O)c(O)c1)C(=O)O`, the Potency entry is “inactive”.
For the compound `OC1CCC(C2CCCCC2)CC1` (stereo not given), the Potency result is “inactive”.
On to `COc1cc(C)ccc1O`, for which the Potency entry was “inactive”.
The same measure, in the same setting: the value for `CNC(=O)c1ccccc1Sc1ccc2c(/C=C/c3ccccn3)n[nH]c2c1` was “inactive”; that for `c1cnccn1` was “inactive”; that for `CCCCOC(=O)CC` was “inactive”.
On the same count and under the same terms, the value for `O=C(O)Cc1ccc2c(c1)C(=O)c1ccccc1CO2` was “inactive”; that for `CCCC(=O)OC(C)(C)Cc1ccccc1` was “inactive”.
As for `CCO[Si](OCC)(OCC)OCC`, the Potency result was “inactive”.
Take `COC(=O)c1ccccc1C`: the Potency entry is “inactive”.
In the case of `CCOC(=O)c1ccc(C2CCC(NC[C@H](O)COc3ccc(O)c(NS(C)(=O)=O)c3)CC2)cc1` (stereo not given in full), the Potency is 56.4 µM (active).
In the case of `CCc1cccc(CC)c1NC(=O)CN(CC(=O)O)CC(=O)O`, the Potency entry is “inactive”.
As for `CCCc1ccc(OCC(=O)N2CCN(C(=O)COc3ccc(CCC)cc3OC)CC2)c(OC)c1`, the Potency result was “inactive”.
Still for that read-out and setting: the value for `CC1(C)CC(O)CC(C)(C)N1` was “inactive”; that for `COc1c(C)c2c(c(O)c1C/C=C(\C)CCC(=O)OCCN1CCOCC1)C(=O)OC2` was “inactive”.
As for `NC(=O)c1cccc([N+](=O)[O-])c1`, the Potency result was “inactive”.
The same measure, in the same setting: the value for `O=[N+]([O-])c1ccc(O)cc1C(F)(F)F` was “inactive”; that for `OC[C@@H](O)[C@@H](O)CO` was “inactive”.
For the compound `CC(C)Cn1cnc2c(N)nc3ccccc3c21`, the activity, negative = inhibition was 2.71% [at 19 µM].
Consider `CCCCC(CC)COC(=O)CCCCC(=O)OCc1ccccc1` (stereo not given), for which the Potency entry is “inactive”.
`Cc1ccc(C)cc1`: the Potency result is “inactive”.
For the compound `CC(=O)[C@H]1CC[C@H]2[C@@H]3CCC4=CC(=O)CC[C@]4(C)[C@H]3CC[C@]12C`, the Potency is 48.3 µM (active) and 30.6 µM (active).
With `CCCCCCCC`, the Potency result is “inactive”.
As for `CN(C)Cc1ccccc1O`, the Potency entry is “inactive”.
As to `Nc1ccc(C(=O)O)c(O)c1`, the Potency entry is “inactive”.
As to `CC1(C)CCC[C@]2(C)[C@H]3CCO[C@]3(C)CC[C@@H]12`, the Potency entry is “inactive”.
In the case of `Cc1ccc(N/N=c2\c(=O)cc/c(=N\Nc3ccc(S(=O)(=O)O)cc3)c2=O)c(C)c1`, the Potency entry was “inactive”.
As to `COC(=O)Nc1nc2ccc(C(=O)c3ccccc3)cc2[nH]1`, the Potency entry is “inactive”.
Regarding `O=S(=O)(O)c1ccccc1/C=C/c1ccc(-c2ccc(/C=C/c3ccccc3S(=O)(=O)O)cc2)cc1`, the Potency entry was “inactive”.
